The record followed here is PubChem BioAssay AID504832 (National Center for Advancing Translational Sciences (NCATS), 2011).

In all, about 310,000 compounds went through this assay and about 18,000 (5.8%) were called active. Inconclusive results (about 22%) are left out. Calls come from the whole dose curve; as a rule, active = well fitted inhibition curve with a large enough effect; inconclusive = small, poorly fitted or top-dose-only effect, or another doubt; inactive = no such curve, though single readings can be large or run the other way. Shown is part of a subset that was picked to be rich in actives.
% is set by controls: 0 for no effect and ±100 for the full control effect; potency is the fitted concentration of half-maximal effect.

The nature of the assay: Primary qHTS for delayed death inhibitors of the malarial parasite plastid, 48 hour incubation. Conditions: P. falciparum luciferase growth in erythrocytes; series mostly up to 28.7 µM; activity change, negative = inhibition: at the top concentration. Summed up: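 Cell-based growth assay: transgenic P. falciparum expressing firefly luciferase, cultured in red cells within RPMI 1640 containing 0.5% w/v Albumax, 24 mM bicarbonate and gentamycin. A drop in luciferase activity indicates inhibition.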
For orientation: qHTS replaces the single test concentration by a dilution series.
Regarding `C=CCn1c(C)cc(C(=O)CN2C(=O)c3ccccc3C2=O)c1C`, the “activity change, negative = inhibition” value was 3.02% (inactive).
On the same count and under the same terms, next, `O=C(Nc1cccc(C(=O)N2CCCC2)c1)c1ccccc1`: 13.1% (inactive); `C[N+](C)(C)CCNC(=O)c1cc[n+](Cc2ccccc2)c(/C=N/O)c1`: -1.42% (inactive).
The same measure, in the same setting: to `COCCNC(=O)CN(Cc1ccco1)C(=O)CCC(=O)Nc1nccs1` belongs 3.14% (inactive).
Regarding `CC(C)S(=O)(=O)c1csc(NC(=O)Nc2ccc(Cl)cc2)c1Cl`, the Potency is 5.22 µM (active).
For `COc1ccc(CCNC(=O)CCC(=O)NC2CCCCC2)cc1OC`, the “activity change, negative = inhibition” value is -8.53% (inactive).
On the same count and under the same terms, to `O=C(CNC(=O)c1cccnc1)N/N=C/c1cccnc1` belongs 2.56% [at 0.00184 µM] (inactive).
On the same count and under the same terms, to `Cc1cc(NC(=O)CCC(=O)N(CC(=O)NCC2CCCO2)c2ccccc2)no1` (stereo unspecified) belongs 3.81% (inactive); to `Cc1csc2nc(COC(=O)c3cccc(N(C)C)c3)cc(=O)n12`, 159% (inactive).
On to `CCC(=O)Nc1cccc(NC(=O)CSc2nnnn2C2CCCC2)c1`, for which the “activity change, negative = inhibition” value was -28.4% (inactive).
On the same count and under the same terms, next, `O=C(NCc1ccc(Cl)c(Cl)c1)c1cccnc1`: -4.1% (inactive); `CCNC(=O)N1CCN(S(=O)(=O)c2ccc3c(c2)OCCCO3)CC1`: 1.67% (inactive); `CCC(NC(=O)C1CCCC1)c1ccc(C)cc1` (stereo unspecified): 5.68% (inactive).
On the same count and under the same terms, to `COc1ccc(C(=O)NC2CCN(C(=O)Nc3ccc(F)cc3)CC2)cc1` belongs -0.699% (inactive); to `O=C(N/N=C/c1ccc(OC(=O)c2ccccc2Cl)cc1)c1ccc(O)cc1`, 21.7% (inactive).
`CSCc1cc(N(C)C)nc(SCc2ccc(Cl)cc2Cl)n1`: the Potency is 13.1 µM (active).
As for `CC(C)(C)c1nc(NCC2CCCO2)c2nnn(Cc3ccccc3)c2n1` (stereo unspecified), the “activity change, negative = inhibition” value is -0.298% (inactive).
Consider `COc1ccc2c(c1)OC(O)(C(F)(F)C(F)F)CC2=O` (stereo unspecified), for which the Potency was 3.29 µM (active).
`CCOC(=O)Nc1ccc(NC(=O)OCC)cc1`: the “activity change, negative = inhibition” value was 56% (inactive).
Still for that read-out and setting: next, `CC(=O)c1c(C)[nH]c(C(=O)OCC(=O)Nc2c(C)cccc2C)c1C`: -25.1% (inactive); `Cc1cccn2c(=O)c(/C=C3\SC(=S)N(CC(C)C)C3=O)c(NCCCOC(C)C)nc12`: 4.14% (inactive); `C=CCNC(=O)COc1coc(CN2CCN(Cc3ccccc3)CC2)cc1=O`: 10.4% (inactive).
The same measure, in the same setting: next, `Cc1nn(CC(=O)NCCc2ccccc2)c(=O)c2cc3occc3n12`: 22.7% (inactive).
For the molecule `COc1ccc(C(=O)NCC(=O)N/N=C/c2ccc([N+](=O)[O-])o2)cc1OC`, the Potency is 6.57 µM (active).
`Cn1c2ccccc2c2c(C(=O)N3CCN(c4ccc(F)cc4)CC3)cn(C3CCCC3)c(=O)c21`: the Potency is 10.4 µM (active).
Same read-out and setting: next, `COc1ccc(C(CCNCc2ccccc2F)c2ccc(F)cc2)cc1` (stereo unspecified): 7.38 µM (active).
For the molecule `CC1(C)CC(=O)C=C(c2ccc(Cl)c(C(F)(F)F)c2)C1`, the Potency is 5.86 µM (active).
On to `COc1ccc(C2=NS(=O)(=O)N(C)C(C(=O)NC(C)c3ccccc3)=C2)cc1` (stereo unspecified), for which the “activity change, negative = inhibition” value was 3.81% (inactive).
Still for that read-out and setting: to `Cc1nc2cc(-c3ccc(F)cc3)nn2c(N2CCOCC2)c1C` belongs 73.4% (inactive).
With `O=C(NCc1ccccc1)C1=C[C@H](C2CC2)C[C@H](OCc2ccc(CO)cc2)O1`, the “activity change, negative = inhibition” value was -0.787% (inactive).
On the same count and under the same terms, next, `COc1ccc(Cc2cc(-c3ccc(F)cc3)n[nH]c2=O)cc1`: 5% (inactive); `Cc1cc(C)c2c(=O)[nH]c(SCC(=O)Nc3ccc(Br)cc3)nc2n1`: 21.1% (inactive).
On the same count and under the same terms, next, `CC(C)(C)C(=O)Cn1c(NCCO)nc2ccccc21`: 2.22% (inactive).
For `O=C(c1[nH]ncc1-c1ccc(Cl)cc1)C1CO1` (stereo unspecified), the Potency is 7.38 µM (active).
As for `COc1ccc(NC(=O)COc2ccc(C(=O)c3ccc(F)cc3)cc2)cc1S(N)(=O)=O`, the “activity change, negative = inhibition” value was -17.7% (inactive).
The same measure, in the same setting: next, `CN(C)CCCNC(=S)N1CCC(c2nc3ccccc3[nH]2)CC1`: -3.56% (inactive).
Still for that read-out and setting: to `COc1ccc(S(=O)(=O)N2CCN(C(=O)NC3CCCCC3)CC2)cc1` belongs 6.95% (inactive); to `CC(=O)COc1ccc2c(-c3ccccc3)cc(=O)oc2c1`, 34.8% (inactive); to `CC(NC(=O)CNC(=O)Cc1cccc2ccccc12)c1ccc(S(N)(=O)=O)cc1` (stereo unspecified), -6.83% (inactive).
Consider `CC(C)N(C(=O)Cn1cc(S(=O)(=O)CC(=O)N2CCOCC2)c2ccccc21)C(C)C`, for which the “activity change, negative = inhibition” value is -2.29% (inactive).
On the same count and under the same terms, next, `Cc1cc(C)cc(NC(=O)C2CCCN2S(=O)(=O)c2cccc3cccnc23)c1` (stereo unspecified): -32.2% (inactive); `O=[N+]([O-])c1cc(C(F)(F)F)ccc1NCCc1ccncc1`: -26% (inactive); `CCOCCCNC(=O)C1(O)c2cc(Br)ccc2NC(=O)N1c1ccc(C)c(C)c1` (stereo unspecified): -7.48% [at 0.00184 µM] (inactive).
On the same count and under the same terms, next, `O=C(CCNC(=O)c1ccc(Br)cc1)NCCCc1ccccc1`: 25.6% (inactive).
Same read-out and setting: to `CN(CC(=O)Nc1ccc(Cl)cc1)C(=O)c1ccc(COc2ccccc2)cc1` belongs 10.9% (inactive); to `COC(=O)c1[nH]c2ccc(Br)cc2c1NC(=O)Oc1ccccc1`, -15.2% (inactive).
In the case of `c1ccc2cc3c(NCCN4CCOCC4)ccnc3cc2c1`, the Potency was 0.147 µM (active).
`CCNS(=O)(=O)c1ccc(CCC(=O)N2CCN(c3ccc(OC)cc3)CC2)cc1`: the “activity change, negative = inhibition” value is 1.74% (inactive).
The same measure, in the same setting: next, `COc1ccc(-c2cc(=O)oc3cc(OCC(=O)N[C@@H](Cc4c[nH]c5ccccc45)C(=O)O)ccc23)cc1`: 2.65% (inactive); `O=S(=O)(c1cccc(Cn2nnc(-c3ccc(F)cc3)n2)c1)N1CCOCC1`: 0.852% (inactive).
As to `Cc1cccc([C@@H]2[C@@H]3C(=O)N(Cc4ccccc4)C(=O)[C@@H]3[C@]3(Cc4ccc(Cl)cc4)C(=O)N(c4cccc(Cl)c4)C(=O)N23)c1`, the Potency is 4.15 µM (active).
